From PubChem BioAssay (NCATS)
Values joined by “and” are separate entries in the source; they are usually repeats but may differ in a detail not shown here. Equal values may be shown once. Results filed as inconclusive are left out. A number with no mark means an inactive call. Calls follow the shape of the dose curve; as a rule, active = well fitted curve in the direction sought with a large enough effect; inconclusive = small, poorly fitted or top-dose-only effect, or another doubt; inactive = no such curve, though single readings can be large or run the other way.

test: qHTS Assay for Identifying Gametocytocidal Compounds (AID 743244);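 also: actives lower the fluorescent signal which means gametocytes are killed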; details: P. falciparum 3D7 stage III-V gametocytes, alamarBlue, 72 h; max response: active compounds read low
Method in brief: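 Using 20,000 stage III–V 3D7 gametocytes per well, compounds were incubated 72 h under 37 °C/5% CO2. Viability was then assessed by 24 h alamarBlue reduction, measured fluorometrically at 525/598 nm.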
% is scaled to controls: 0 for no effect and ±100 for the full control effect.

| SMILES | max response |
| --- | --- |
| CCCCC[C@H](O)/C=C/[C@@H]1[C@H]2C/C(=C/CCCC(=O)O)O[C@H]2C[C@H]1O | 18.5% |
| CCCCCCCCCCCCOCCCN | -2.81% |
| CCN(CC)CCOC(=O)c1cccnc1 | 6.67% |
| CC(C)c1ncc([N+](=O)[O-])n1C | 3.27% |
| C[C@@H]1O[C@@H]1P(=O)(O)O | -12.6% |
| CCC(O)c1ccccc1 (centres undefined) | 11% |
| OC1OC[C@@H](O)[C@H](O)[C@@H]1O (some centres undefined) | 7.58% |
| CCCCC(=O)O[C@H]1CC[C@H]2[C@@H]3CCc4cc(O)ccc4[C@H]3CC[C@]12C | -1.51% |
| CC[C@H]1OC(=O)C[C@@H](O)[C@H](C)[C@@H](O[C@@H]2O[C@H](C)[C@@H](O[C@H]3C[C@@](C)(O)[C@@H](O)[C@H](C)O3)[C@H](N(C)C)[C@H]2O)[C@@H](CC=O)C[C@@H](C)C(=O)/C=C/C(C)=C/[C@@H]1CO[C@@H]1O[C@H](C)[C@@H](O)[C@@H](OC)[C@H]1OC | 19.1% and -3.87% |
| C[C@]12CC[C@@H]3c4ccc(O)cc4CC[C@H]3[C@@H]1CC[C@@H]2OP(=O)(O)O | -0.293% |
| O=P(O)(O)OP(=O)(O)OP(=O)(O)O | 1.26% |
| c1ccc2cc(C3=NCCN3)ccc2c1 | 5.29% |
| CC1CCCCN1CCCOC(=O)c1ccccc1 (centres undefined) | 6.88% |
| C[C@@H]1NC(=O)[C@@H](N)CNC(=O)[C@H](C2CCNC(N)=N2)NC(=O)/C(=C/NC(N)=O)NC(=O)[C@H](CNC(=O)C[C@@H](N)CCCN)NC1=O (some centres undefined) | 0.778% and -5.05% |
